Results published in PubChem BioAssay (NCI).
About 83,000 compounds went through this panel and 20% of them were active in at least one assay; those are over-represented in the sample as a whole.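 Testing used 96-well plates and a 48-hour single-concentration exposure. Example: -40 means 40% of the starting cells died.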 Values without a mark were called inactive. Calls of active or inactive are those of the source. The calls were made as follows: active = growth percent below 10; inactive = the rest.

Experiments:
Assay in all cases: NCI-60 one-dose screen, 48 h (100 = growth as untreated, 0 = no growth, -100 = all killed)
[1] = tested on: SR leukemia; conditions: 10 µM
[2] = tested on: RPMI-8226 leukemia; conditions: 10 µM
[3] = tested on: OVCAR-8 ovarian; conditions: 10 µM
[4] = tested on: OVCAR-5 ovarian; conditions: 10 µM
[5] = tested on: OVCAR-4 ovarian; conditions: 10 µM
[6] = tested on: SK-OV-3 ovarian; conditions: 10 µM
[7] = tested on: IGROV1 ovarian; conditions: 10 µM
[8] = tested on: OVCAR-3 ovarian; conditions: 10 µM
[9] = tested on: HS 578T breast; conditions: 10 µM
[10] = tested on: NCI/ADR-RES ovarian; conditions: 10 µM
[11] = tested on: T-47D breast; conditions: 10 µM
[12] = tested on: BT-549 breast; conditions: 10 µM
[13] = tested on: MDA-MB-435 melanoma; conditions: 10 µM
[14] = tested on: SW-620 colon; conditions: 10 µM
[15] = tested on: MCF7 breast; conditions: 10 µM unless noted
[16] = tested on: HCT-116 colon; conditions: 10 µM
[17] = tested on: KM12 colon; conditions: 10 µM
[18] = tested on: HCC-2998 colon; conditions: 10 µM

Compound	growth [1]	growth [2]	growth [3]	growth [4] [%]	growth [5]	growth [6]	growth [7]	growth [8]	growth [9] [%]	growth [10]	growth [11]	growth [12]	growth [13]	growth [14]	growth [15]	growth [16]	growth [17] [%]	growth [18] [%]
C[N+](C)(C)C(=O)c1ccccc1	102%	111%	113%	98.7	115%	104%	115%	113%	118	113%	90.4%	101%	114%	107%	96.2%	97.9%	112	–
Cc1ccc(O)c(C(=O)c2ccccc2)c1	113%	113%	111%	96.3	110%	119%	113%	104%	108	105%	109%	99.1%	110%	100%	105%	102%	106	–
COc1ncnc2c1cnn2C	82.6%	107%	103%	103	117%	104%	110%	109%	114	104%	97.1%	95.4%	107%	105%	101%	103%	103	–
COc1ccc(C(O)c2ccccc2)cc1 (stereo unspecified)	102%	108%	97.3%	102	92.6%	99.2%	99.3%	107%	108	105%	87.3%	121%	102%	90.3%	97.5%	110%	93.7	–
CC(CC(=O)c1ccccc1)c1ccccc1 (stereo unspecified)	101%	104%	102%	113	109%	127%	101%	116%	118	118%	104%	107%	99.8%	102%	105%	106%	113	–
O=[N+]([O-])c1ccc(S(=O)(=O)NN=C2CCCCC2)cc1	96.9%	110%	101%	114	99.5%	100%	103%	114%	141	115%	107%	95.5%	114%	114%	102%	97.8%	110	–
OCCN1CCOCC1	104%	107%	110%	101	110%	109%	117%	122%	106	116%	106%	115%	116%	113%	94.8%	97.2%	111	–
O=c1[nH]n(-c2ccccc2)c(=O)cc1Cl	87.8%	97.5%	101%	104	112%	103%	102%	108%	111	107%	97.8%	100%	110%	102%	96.8%	103%	112	–
NNc1ccccc1C(=O)O	112%	112%	110%	88.9	111%	115%	118%	119%	108	107%	107%	103%	116%	101%	104%	112%	108	–
CCCNc1ccc(C2=NCCCN2)cc1	96.9%	98.2%	95.4%	101	100%	107%	86%	99.2%	103	95.2%	97.3%	90%	95.9%	102%	97.7%	97%	94.5	–
CCCCCCCCOC(=O)c1ccccn1	125%	101%	103%	95	104%	95.2%	103%	110%	106	98.8%	96.4%	94.5%	116%	98.3%	96.2%	94.2%	103	–
CC(=O)c1cc2c(cc1F)C(C)(C)CCC2(C)C	92.5%	114%	104%	90.1	103%	105%	101%	101%	99	99.3%	109%	101%	106%	102%	101%	94.4%	107	–
Oc1ccccc1O	75.5%	60.1%	86.3%	106	77.4%	120%	79.1%	92.3%	112	90.2%	95.2%	96%	110%	94.7%	82.5%	87.6%	86.5	–
CC(=O)c1ccc(N=C(C#N)C2=C(O)c3ccccc3C2=O)cc1	91.1%	117%	103%	119	108%	95%	115%	112%	107	105%	93.4%	98.3%	110%	114%	83.1%	106%	107	–
CC1NC(=O)NC1CCCCCC(=O)O (stereo unspecified)	118%	84%	94.8%	97.6	112%	109%	125%	108%	106	113%	101%	105%	117%	105%	99.8%	105%	98.7	–
COC1=CC(=O)c2nc(Cl)ccc2C1=O	5.55% (active)	3.41% (active)	7.95% (active)	11.6	-97% (active)	89.4%	20.4%	-2.3% (active)	74.7	5.5% (active)	-38.7% (active)	106%	-42.1% (active)	-59.8% (active)	-56.8% (active)	-32.7% (active)	91.3	100
O=c1c2ccccc2c(Br)c(Br)c2ccccc12	64.4%	88.5%	96.6%	113	82.1%	109%	91.4%	108%	107	60.5%	53.5%	82.4%	77.6%	29.8%	101%	17.8%	105	103
O=[N+]([O-])c1ccccc1N=Nc1ccc(O)cc1O	93%	109%	104%	126	99.5%	101%	92.9%	122%	131	118%	104%	101%	120%	116%	94.7%	100%	110	–
CCCCOC(OCCCC)c1ccccc1	103%	110%	108%	107	109%	115%	115%	105%	111	97.9%	100%	107%	112%	110%	97.8%	112%	110	–
CC(=O)OC(OC(C)=O)C1CCCO1 (stereo unspecified)	135%	114%	103%	100	97.9%	105%	110%	114%	105	94.5%	101%	95.8%	108%	107%	92.1%	91.3%	101	–

Compound	growth [1]	growth [2]	growth [3]	growth [4] [%]	growth [5]	growth [6]	growth [7]	growth [8]	growth [9] [%]	growth [10]	growth [11]	growth [12]	growth [13]	growth [14]	growth [15]	growth [16]	growth [17] [%]	growth [18] [%]
O=C1c2ccccc2C(=O)N1OCc1ccccc1	93.4%	102%	105%	97.2	105%	99.2%	94.4%	105%	113	116%	92.1%	118%	110%	107%	99.5%	99.8%	105	–
CC(C)OC(C(=O)O)c1ccccc1 (stereo unspecified)	125%	105%	109%	97.1	96.2%	100%	124%	110%	112	104%	91.5%	100%	115%	103%	93%	101%	105	–
NC(=O)c1ccc(N=C(N)N=C(N)N)cc1	97.4%	107%	98.8%	97.8	98.2%	100%	102%	105%	99.6	105%	95.7%	108%	85%	104%	92.7%	105%	99.3	–
CN(C)c1ccc(S(=O)(=O)O)cc1	92.9%	95.6%	101%	93	106%	89%	118%	109%	114	104%	87.6%	98.6%	110%	111%	99.8%	96%	104	103
O=C1C=C(Nc2ccc([N+](=O)[O-])cc2)c2ccccc2C1=O	23.9%	18%	35.1%	86.9	45.3%	62.3%	60.8%	7.94% (active)	47.5	32.5%	20%	-1.53% (active)	-88.2% (active)	40.4%	26.5%	18%	32.4	–
OC(c1ccccn1)C(O)c1ccccn1 (stereo unspecified)	98.7%	108%	102%	90.7	107%	103%	97.9%	113%	111	111%	109%	106%	115%	109%	101%	106%	109	–
FC(F)(F)c1ccc2c(c1)N(CCCN1CCN(C3CC3)CC1)c1ccccc1S2	7.62% (active)	51.9%	46.9%	89.7	73.6%	83.9%	50.2%	24.9%	75.3	61.2%	87.8%	61%	57.7%	38.9%	77.3%	42.7%	59.6	–
O=C(O)c1cccc([N+](=O)[O-])c1O	94.4%	107%	113%	112	111%	98.4%	94.4%	116%	112	102%	101%	93.6%	101%	105%	119%	98.9%	110	–
Cc1ccc(C(=O)c2ccccc2)c(C)c1	127%	98%	109%	95.3	103%	99.2%	101%	112%	113	99.7%	96.4%	99.6%	118%	98.7%	101%	94.8%	107	–
C=CCNc1ccccc1	96.9%	92.8%	107%	106	94%	101%	115%	116%	110	114%	103%	99%	119%	106%	87.4%	92.4%	109	–
O=C(O)CSCSCC(=O)O	97.1%	97.3%	101%	101	99.6%	93.6%	107%	104%	114	109%	95.4%	101%	99.6%	105%	99.6%	106%	109	–
Cc1cc(C(C)(C)C)cc(C)c1Br	84.9%	95.1%	111%	105	115%	108%	112%	120%	99.6	111%	115%	104%	110%	104%	103%	97.6%	105	–
Cc1cc(=O)[nH]c(NN=C2CCCC2)n1	103%	107%	112%	99.4	114%	103%	107%	110%	121	121%	103%	122%	110%	111%	104%	107%	110	–
Nc1ncnc2[nH]ncc12	26.1%	8.64% (active)	6.29% (active)	20.5	-5.84% (active)	2.06% (active)	6.63% (active)	-22.2% (active)	37.3	0.445% (active)	6% (active)	-32.8% (active)	15.2%	17.5%	7.48% (active)	5.13% (active)	18	–
Nc1nc(N)c(N=Nc2ccc(C(=O)O)cc2)c(N)n1	109%	95.1%	104%	101	105%	111%	100%	130%	102	101%	100%	97%	103%	90.8%	104%	–	115	100
O=C1Cc2ccccc2C(=O)O1	79.3%	93.4%	102%	106	112%	114%	114%	127%	107	114%	108%	101%	107%	–	102%	98.2%	115	112
O=c1cc(-c2ccccc2)oc2c1ccc1ccccc12	67.3%	77.8%	82.3%	96	93.6%	88.2%	94.1%	107%	97.8	82.6%	72%	97.6%	88.6%	99.2%	–	85.5%	98.8	98.8
COc1cc(C(N)=O)cc(OC)c1OC	93.3%	106%	98.1%	98.1	110%	111%	108%	117%	106	101%	110%	108%	116%	109%	105%	–	107	105
CC(=O)OCC(=O)[C@@]1(O)CC[C@H]2[C@@H]3CC[C@@H]4C[C@H](O)CC[C@]4(C)[C@H]3C(=O)C[C@@]21C	95.2%	95.1%	107%	112	116%	109%	93.3%	122%	100	110%	108%	102%	103%	103%	–	99.9%	112	97.5
